# Results reported in PubChem BioAssay (Tox21).
# Records with an inconclusive call do not appear. Where a call stands in place of a potency, no number is given. Active and inactive are the calls of the source. The call rests on the fitted dose curve; in most records, active means well fitted cell-killing curve with a large enough effect in the repeat runs; inconclusive means weak or mixed curves, or effect the other way; inactive means flat fitted curve, though single readings scatter.
# Test: Nuclear factor erythroid 2-related factor 2/antioxidant responsive element (Nrf2/ARE) small molecule agonists: qHTS cell viability counter screen in human keratinocytes (AID 1919968); further: nearly all actives have a fitted effect of over 55% in size
# Details: KeratinoSens HaCaT ARE cells viability, CellTiter-Fluor, 24 h; series mostly up to 92.4 µM
# How it was run: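 Viability counter-screen: KeratinoSens reporter cells, DMSO-delivered compounds, 23 h at 37 C, CellTiter-Fluor fluorescence.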
row,Structure (SMILES),Potency
1,OC[C@H]1O[C@@H]2O[C@H]3[C@H](O)[C@@H](O)[C@@H](O[C@H]4[C@H](O)[C@@H](O)[C@@H](O[C@H]5[C@H](O)[C@@H](O)[C@@H](O[C@H]6[C@H](O)[C@@H](O)[C@@H](O[C@H]7[C@H](O)[C@@H](O)[C@@H](O[C@H]8[C@H](O)[C@@H](O)[C@@H](O[C@H]9[C@H](O)[C@@H](O)[C@@H](O[C@H]1[C@H](O)[C@H]2O)O[C@@H]9CO)O[C@@H]8CO)O[C@@H]7CO)O[C@@H]6CO)O[C@@H]5CO)O[C@@H]4CO)O[C@@H]3CO,inactive
2,CCCCCCCCCCCCOC(C)=O,inactive
3,S=C(S)NCCNC(=S)S,inactive
4,C=Cc1ccc(C(C)(C)C)cc1,inactive
5,CCN[C@H]1C[C@H](C)S(=O)(=O)c2sc(S(N)(=O)=O)cc21,inactive
6,O=c1c2ccccc2oc2ccccc12,inactive
7,Nc1ncn([C@H]2C[C@H](O)[C@@H](CO)O2)c(=O)n1,inactive
8,CC(=O)Nc1ccc(S(=O)(=O)Cl)cc1,inactive
9,CC(C)(C)C(=O)CCc1ccc(Cl)cc1,inactive
10,CC(=O)NNC(C)=O,inactive
11,O=[N+]([O-])c1ccc(Cl)cc1Cl,inactive
12,OCC1CC=CCC1 (centres undefined),inactive
13,C=CCN(CC=C)CC=C,inactive
14,O=C(Cl)c1c(Cl)cccc1Cl,inactive
15,NCCCN(CCO)CCO,inactive
16,CC1=C(C(=O)O)N2C(=O)[C@@H](NC(=O)[C@H](N)C3=CCC=CC3)[C@H]2SC1,inactive
17,C#CC(O)C(CC)CCCC (centres undefined),inactive
18,C=C1CCC2CC1C2(C)C (centres undefined),inactive
19,CC(C)CCOCc1ccccc1,inactive
